In the library only some 3.2% were active in any assay of this set; here they are far more common.
RE007 growth inh: less growth of the S. pombe RE007 Vpr strain | AID 651644 | S. pombe RE007 Vpr strain, BacTiter-Glo ATP luminescence, 24 h | 360,000 tested, 0.21% active | Potency, µM (top dose mostly 92.2 µM), usual class: inhibitors; active = well fitted falling curve with a large enough effect; inconclusive = small, poorly fitted or top-dose-only effect; inactive = no such curve, though single readings can be large or run the other way; also: nearly all actives have a fitted effect of over 50% in size
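Fission yeast strain RE007, carrying one chromosomally integrated HIV-1 vpr copy, was seeded at OD 0.01 in PMG+AL medium with 23 nL pinned compound. After 24 h at 30 °C and 99% humidity, viability was read by BacTiter-Glo luminescence.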
AmpC detergent: blocks E. coli AmpC beta-lactamase in detergent assay; Potency, µM (top dose mostly 114 µM), actives largely listed as inhibitors; AmpC hydrolysis of nitrocefin, absorbance 480 nm, 0.01% Triton; 370,000 tested, 0.041% active; P00811; also: nearly all actives have a fitted effect of over 25% in size
Target sequence (P00811 whole entry, looked up): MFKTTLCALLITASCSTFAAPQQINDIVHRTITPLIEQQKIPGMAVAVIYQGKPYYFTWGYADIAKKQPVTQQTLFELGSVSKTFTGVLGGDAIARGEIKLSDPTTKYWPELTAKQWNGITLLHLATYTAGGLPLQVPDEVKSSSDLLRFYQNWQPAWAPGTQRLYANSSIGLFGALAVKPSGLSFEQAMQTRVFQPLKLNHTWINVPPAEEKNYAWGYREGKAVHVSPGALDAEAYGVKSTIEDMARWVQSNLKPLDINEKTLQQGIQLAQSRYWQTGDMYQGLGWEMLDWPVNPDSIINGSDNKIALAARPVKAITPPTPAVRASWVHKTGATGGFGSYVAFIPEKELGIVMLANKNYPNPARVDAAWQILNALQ
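AmpC (5.3 nM in the dispensed reagent) in 20 mM phosphate pH 7.0 with 0.01% (detergent screen) or 0.0001% Triton X-100 was preincubated with compounds for 15 min at room temperature. Nitrocefin was then added from an 800 uM solution, and hydrolysis was followed at 480 nm.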
AMA1 RON2 block: inhibitors of Plasmodium falciparum AMA1-RON2 interaction; AlphaScreen AMA1-biotinylated RON2 peptide binding; Potency, µM (titrated, usually from 58.2 µM), actives largely listed as inhibitors; 360,000 tested, 0.2% active; also: nearly all actives have a fitted effect of over 45% in size
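AMA1 (3D7) with his tag at 25 nM final met compounds first, then biotinylated RON2 peptide at 25 nM; detection used donor plus acceptor beads, 10 µg/mL apiece, read by AlphaScreen after 30 min at room temperature.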
Sm TGR block: inhibitors of Schistosoma mansoni thioredoxin glutathione reductase; Q962Y6; purified TGR, DTNB reduction, TNB absorbance 405 nm; Potency, µM (titrated, usually from 114 µM), actives largely listed as inhibitors; 360,000 tested, 3% active; also: nearly all actives have a fitted effect of over 60% in size
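TGR 20 nM + NADPH 100 uM (dispensed conc.), cpd preinc 15 min RT; start with NADPH (500 uM addition) then DTNB (15 mM addition). Kinetic TNB absorbance, 405 nm filter. Four-parameter Hill fit across titration.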
AmpC inh no detg: AmpC beta-lactamase inhibition without detergent | P00811 | AmpC nitrocefin hydrolysis, absorbance 480 nm, 0.0001% Triton | Potency, µM (titrated, usually from 57.1 µM), actives largely listed as inhibitors | 330,000 tested, 0.52% active; also: nearly all actives have a fitted effect of over 20% in size
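20 mM phosphate pH 7.0 + 0.01% (detergent screen) or 0.0001% Triton X-100; 5.3 nM AmpC reagent; cpd preinc 15 min RT; nitrocefin (800 uM stock) to start; A480 q20 s × 4 min; Activity was normalised to no-enzyme and no-compound control wells.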
Each line names hits and unclear results; the compound was inactive in the other large screens. Unless noted, calls follow the shape of the dose curve; as a rule, active = well fitted curve in the direction sought with a large enough effect; inconclusive = small, poorly fitted or top-dose-only effect, or another doubt; inactive = no such curve, though single readings can be large; an effect the other way counts as inactive or inconclusive.

O=S(=O)(NCc1nc2cccnc2n1Cc1ccc(F)cc1)c1ccc2c(c1)CCCC2	none (no result: RE007 growth inh, AMA1 RON2 block, AmpC inh no detg)
Cc1ccc2nc(NC(=S)NC(=O)c3ccc(OC(C)C)cc3)sc2c1	Sm TGR block 0.71µM, AmpC inh no detg inconclusive
CC1(C)C(=O)Nc2ccccc2N1C(=O)Cn1ncc(Cl)c(Cl)c1=O	Sm TGR block 10µM
Cc1ccc(-c2nnc(-c3cccs3)o2)cc1	RE007 growth inh 20µM (no result: Sm TGR block)
CC(C)CCNC(=O)CCCOc1cc(=O)n(C)c2ccccc12	none
COc1cccc(NC(=O)CN(C)S(=O)(=O)c2cccs2)c1	none (no result: RE007 growth inh, AMA1 RON2 block, AmpC inh no detg)
COc1ccc(C(=O)NCC(c2cccs2)S(=O)(=O)c2cccs2)cc1 (centres undefined)	none (no result: RE007 growth inh, AMA1 RON2 block, AmpC inh no detg)
CC1=C(C(=O)OCc2ccc([N+](=O)[O-])cc2)N2C(=O)C(NC(=O)Cc3ccccc3)C2SC1 (centres undefined)	none
COc1cccc(C(=O)NC(=S)Nc2ccc(Cl)c(C(=O)O)c2)c1	AmpC detergent inconclusive, Sm TGR block 32µM (no result: AmpC inh no detg)
O=C(CN(c1ccc(Cl)cc1)S(=O)(=O)c1ccc(Cl)c([N+](=O)[O-])c1)NCCc1ccc(F)cc1	Sm TGR block inconclusive, AmpC inh no detg 32µM
CCN(CCO)c1ncnc2c1sc1nc(C(C)C)c3c(c12)CC(C)(C)OC3	none
COc1cc(CN2CCN(c3ccccc3F)CC2)cc(OC)c1O	Sm TGR block 14µM
COc1ccc(S(=O)(=O)Cc2ccc(C(=O)N3CCc4ccccc4C3)o2)cc1	Sm TGR block 20µM
CCOC(=O)N1CCN(C(=O)c2cc3sccc3n2C)CC1	none
O=C(CN1CCN(Cc2ccccc2Cl)CC1)N/N=C/C=C/c1ccco1	RE007 growth inh inconclusive, Sm TGR block 20µM
Cc1ccc([C@@H]2C3COCC=C3C(C#N)=C(N)C2(C#N)C#N)o1 (some centres undefined)	Sm TGR block 35µM
NS(=O)(=O)c1ccc(CCNC(=O)CCCCCn2c(=S)[nH]c3ccc(Br)cc3c2=O)cc1	AmpC detergent inconclusive, AmpC inh no detg 18µM
COc1ccc(C)cc1NC(=O)CSc1ccc(-c2ccccn2)nn1	AMA1 RON2 block 20µM
CCc1ccc(CNC(=O)c2c(C)oc3ncn(CC(C)C)c(=O)c23)cc1	none (no result: RE007 growth inh, AMA1 RON2 block, AmpC inh no detg)
O=C(NCc1cccnc1)c1ccc(CS(=O)(=O)Cc2ccc(Cl)cc2)o1	Sm TGR block inconclusive
Nc1ncnc(Sc2ncccn2)c1[N+](=O)[O-]	Sm TGR block 2.5µM
COc1ccc(N(C(=O)c2cnccn2)C(C(=O)NC2CCCCC2)c2ccc(Cl)cc2)cc1 (centres undefined)	none (no result: AmpC detergent, Sm TGR block, AmpC inh no detg)
CCOc1ccc(CN2C(=O)c3ccccc3Sc3ccc(C(=O)NC4CCC(C)CC4)cc32)cc1 (centres undefined)	none (no result: RE007 growth inh, AMA1 RON2 block, AmpC inh no detg)
COc1ccc(OC)c(NC(=O)CSc2ccc(-c3ccco3)nn2)c1	Sm TGR block 3.5µM
Cc1ccc(CS(=O)(=O)c2ccc(C(=O)N3CCN(c4ccccn4)CC3)cc2[N+](=O)[O-])cc1	Sm TGR block 32µM
O=C(O)c1ccc2c(c1)C1C=CCC1C(c1ccncc1)N2 (centres undefined)	AmpC detergent inconclusive, Sm TGR block 22µM
O=S(=O)(NC(=S)NC1CCCCC1)c1cccs1	Sm TGR block 25µM
Cc1cccc(N2CCN(C(=O)CN3C(=O)COc4ccc(S(=O)(=O)N5CCC(C)CC5)cc43)CC2)c1C	none (no result: RE007 growth inh, AMA1 RON2 block, AmpC inh no detg)
CC(C)C(=O)Nc1ccc(N2CCCC2)cc1	Sm TGR block 35µM
CNS(=O)(=O)c1ccc2nc(NC(=O)/C=C/c3ccco3)sc2c1	Sm TGR block 22µM
Cc1nc([N+](=O)[O-])c(SCC(O)CCl)n1Cc1ccc(Cl)cc1 (centres undefined)	none (no result: Sm TGR block)
CCOc1ccc(CCNC(=O)C2CCN(C(=O)c3cc4sccc4n3CC)CC2)cc1OCC	none (no result: RE007 growth inh, AMA1 RON2 block, AmpC inh no detg)
Cc1nnc(SCc2ccc(F)cc2Cl)s1	none
